Drawing on PubChem BioAssay (EPA / NIEHS), this text covers outcome and AC50 for 16 molecules.

Results filed as inconclusive are left out. Active and inactive are the calls of the source. The calls were made as follows: active = hit-call score of the fitted dose curve at least 0.9, where 1 is the maximum; inconclusive = response in the unintended direction; inactive = score below 0.9.

Chain of Bile acid receptor (Homo sapiens) (Q96RI1 whole entry, looked up): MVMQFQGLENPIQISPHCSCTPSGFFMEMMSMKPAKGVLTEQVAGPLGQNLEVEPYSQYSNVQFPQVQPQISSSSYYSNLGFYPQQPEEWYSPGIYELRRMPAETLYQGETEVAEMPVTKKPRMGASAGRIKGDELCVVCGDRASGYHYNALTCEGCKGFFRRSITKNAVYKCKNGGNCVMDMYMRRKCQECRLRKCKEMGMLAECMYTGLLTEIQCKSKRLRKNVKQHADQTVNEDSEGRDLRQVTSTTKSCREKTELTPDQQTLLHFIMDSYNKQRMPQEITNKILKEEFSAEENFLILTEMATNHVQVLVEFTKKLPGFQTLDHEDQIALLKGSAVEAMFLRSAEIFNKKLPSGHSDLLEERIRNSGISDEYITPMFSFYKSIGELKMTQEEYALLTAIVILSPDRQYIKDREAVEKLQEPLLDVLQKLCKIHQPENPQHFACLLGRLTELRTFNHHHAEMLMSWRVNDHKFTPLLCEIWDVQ

In the test the target is Bile acid receptor (Homo sapiens) (UniProt Q96RI1). The test is described as follows: NVS_NR_hFXR_Agonist: NovaScreen (NVS) Nuclear Receptor Binding Assay for human Farnesoid X Receptor Agonism (FXR) (AID 2283347). How it is done:
NVS_NR_hFXR_Agonist is a biochemical, single-readout assay that uses extracted gene-proteins in a cell-free assay. Measurements were taken 1 hour after chemical dosing in a 384-well plate.NVS_NR_hFXR_Agonist is one of one assay component(s) measured or calculated from the NVS_NR_hFXR_Agonist assay. It is designed to make measurements of fluorescent resonance energy transfer, a form of binding reporter, as detected with fluorescent resonance energy transfer signals by Time-Resolved Fluorescence Resonance Energy Transfer (TR-FRET) technology.Data from the assay component NVS_NR_hFXR_Agonist was analyzed into 1 assay endpoint. This assay endpoint, NVS_NR_hFXR_Agonist, was analyzed in the positive analysis fitting direction relative to DMSO as the negative control and baseline of activity. Using a type of binding reporter, gain-of-signal activity can be used to understand changes in the binding as they relate to the gene NR1H4. Furthermore, this assay endpoint can be referred to as a primary readout, because the performed assay has only produced 1 assay endpoint. To generalize the intended target to other relatable targets, this assay endpoint is annotated to the nuclear receptor intended target family, where the subfamily is non-steroidal.
Binding assays used specific radioligands (tritiated, iodinated) with non-radioactive competitive displacement ligands in agonist or antagonist protocols (as indicated) and various reference compounds and inhibitors to titrate specific binding to receptors and transporters. Most enzyme assays (CYPs, kinases, phosphatases, proteases, HDACs) used recombinant protein and specific substrates (fluorescence mostly, some colorimetric and radioactive) and inhibitors, followed by a biochemical separation of substrate and product. All assays for the biochemical HTS were initially run in duplicate at a single concentration (10 uM for CYP450 assays and 25 uM for all others). […] Each assay was run with positive and negative controls, and concurrent controls on every plate. The follow-up (secondary) screen tested active chemical-pairs in concentration series, as well as a few additional assays not tested in the primary screen, some selected negative inactives, and several cases re-run in the concentration series for confirmatory purposes.
As for `CC1(C)C(=O)N(Br)C(=O)N1Br`, the result was inactive.
With `CCCCCCCCOC(=O)c1cc(O)c(O)c(O)c1`, the molecule was called inactive.
Consider `O=C(O)C1(C(=O)Nc2ccc(Cl)cc2Cl)CC1`, for which the call was inactive.
`CCN(CC)CCOc1ccc(C(=C(Cl)c2ccccc2)c2ccccc2)cc1`: the molecule was called inactive.
With `COc1cc(C(C)C)c2c(c1)S(=O)(=O)N(COc1cc(=O)n3cccc(OCCN4CCCCC4)c3n1)C2=O`, the result was inactive.
Regarding `CCCCOC(=O)[C@@H](C)Oc1ccc(Oc2ccc(C(F)(F)F)cn2)cc1`, the call was inactive.
Turning to `COCC(C)OCC(C)O` (stereo unspecified), the call was inactive.
On to `CCc1c(C(=O)NN2CCCCC2)nn(-c2ccc(Cl)cc2Cl)c1-c1ccc(Br)cc1`, for which the result was inactive.
As for `CCN(CCC#N)c1ccc(N=Nc2c(Cl)cc([N+](=O)[O-])cc2Cl)cc1`, the molecule was called inactive.
In the case of `CC(C)OC(=O)C(C)(C)Oc1ccc(C(=O)c2ccc(Cl)cc2)cc1`, the AC50 was 25 µM (active).
The same measure, in the same setting: next, `CCN(Cc1cccnc1)C(=O)c1cccc(Cl)c1[C@]1(C)C(=O)N(Cc2ccc(OC)cc2OC)c2ccc(Cl)cc21`: 15.1 µM (active).
On to `c1ccc(C[n+]2cccc3ccccc32)cc1`, for which the molecule was classed as inactive.
For the molecule `CCCCOC(=O)C(C)Oc1ccc(Oc2ccc(C(F)(F)F)cn2)cc1` (stereo unspecified), the outcome was inactive.
As for `Cc1c(C)c2c(c(C)c1O)CCC(C)(COc1ccc(CC3SC(=O)NC3=O)cc1)O2` (stereo unspecified), the molecule was classed as inactive.
In the case of `Cc1nn(C)c(Oc2ccccc2)c1C=NOCc1ccc(C(=O)OC(C)(C)C)cc1`, the molecule was classed as inactive.
For the molecule `CCCCOC(=O)c1ccc(O)cc1`, the call was inactive.

In general, AC50 refers to the midpoint of the concentration-response curve, whichever way the signal moves.
